Inconclusive results are not listed. Calls of active or inactive are those of the source. Unless noted, calls come from the whole dose curve; as a rule, active = well fitted curve in the direction sought with a large enough effect; inconclusive = small, poorly fitted or top-dose-only effect, or another doubt; inactive = no such curve, though single readings can be large; an effect the other way counts as inactive or inconclusive. Where a SMILES comes first, the peptide text is derived from it. [ ]: non-standard residue; d: D form. Dip = N[C@H](C(=O)O)C(c1ccccc1)c1ccccc1
Legend:
[1] = Primary qHTS for inhibitors of nuclear receptor binding SET domain protein 2 (NSD2) in an isogenic RCH-ACV NSD2 p.E1099K mutant (9B) (AID 1645876); note: nearly all actives have a fitted effect of over 70% in size; note: potency is the fitted concentration of half-maximal effect
[2] = Primary qHTS for inhibitors of nuclear receptor binding SET domain protein 2 (NSD2) in an RCH-ACV wild type WT cells (2C) (AID 1645877); note: nearly all actives have a fitted effect of over 70% in size; note: potency is the fitted concentration of half-maximal effect
[3] = target: Glutathione peroxidase 1 (Homo sapiens) (UniProt P07203); assay: Primary qHTS Assay for Inhibitors of Recombinant Selenoprotein Glutathione Peroxidase 1 (GPX1) (AID 1845191); note: nearly all actives have a fitted effect of over 65% in size
Chain of Glutathione peroxidase 1 (Homo sapiens) (P07203 whole entry, looked up): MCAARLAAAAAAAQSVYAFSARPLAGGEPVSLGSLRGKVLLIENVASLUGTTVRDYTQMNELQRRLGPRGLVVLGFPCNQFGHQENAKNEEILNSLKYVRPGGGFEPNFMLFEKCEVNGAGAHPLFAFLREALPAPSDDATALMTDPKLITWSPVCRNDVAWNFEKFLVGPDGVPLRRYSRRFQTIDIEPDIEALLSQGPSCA
In short: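 GR-coupled readout: NADPH consumption tracked by fluorescence, ex 340/em 450 nm, at t=0 and after 15 min at RT. Final mix 10 nM GPX1, 1 mM GSH, 0.5 mM CHP, 0.5 mM NADPH, 100 nM GR, 0.01% BSA, following 30 min enzyme–compound preincubation.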

[4] = target: Phospholipid hydroperoxide glutathione peroxidase GPX4 (Homo sapiens) (UniProt P36969); assay: Primary qHTS Assay for Inhibitors of Recombinant Selenoprotein Glutathione Peroxidase 4 (GPX4) (AID 1845192); note: nearly all actives have a fitted effect of over 65% in size; note: potency is the fitted concentration of half-maximal effect
Chain of Phospholipid hydroperoxide glutathione peroxidase GPX4 (Homo sapiens) (P36969 whole entry, looked up): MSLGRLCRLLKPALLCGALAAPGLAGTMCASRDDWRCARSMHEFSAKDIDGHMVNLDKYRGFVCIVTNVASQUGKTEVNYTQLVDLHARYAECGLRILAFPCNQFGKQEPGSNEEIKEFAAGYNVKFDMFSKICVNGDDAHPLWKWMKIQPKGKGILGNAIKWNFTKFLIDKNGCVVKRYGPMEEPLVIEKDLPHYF
In short: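 Steps: GPX4 plus compound, 30 min RT; add GR/GSH/NADPH master mix; start with cumene hydroperoxide; read 340/450 nm fluorescence at 0 and 15 min. Finals were 200 nM GPX4, 1 mM GSH, 0.5 mM CHP, 0.5 mM NADPH, 100 nM GR.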

[5] = qHTS drug screen for cell cycle checkpoint inhibitors in PARPi-resistant BRCA-mutant ovarian cancer cell lines. (AID 1963452; calls by dose curve; note: potency is the fitted concentration of half-maximal effect); conditions: PEO1/OlaR viability, CellTiter-Glo luminescence, 96 h; for Z-AUC: stronger effect = lower value
In short: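 PEO1, PEO4 and PEO1/OlaR ovarian cancer cells, 600 per well, exposed 96 h at 37C to a dilution series. Viability read by CellTiter-Glo luminescence, normalized to DMSO and empty wells; activity summarized as Z-AUC.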

[6] = measured here: PEO1 parental Z-AUC

| SMILES | Potency [1] | Potency [2] | Potency [3] | Potency [4] | Z-AUC [5] | Z-AUC [5, 6] | Z-AUC ([5]; measured here: PEO4 Z-AUC) | Potency [5] |
| --- | --- | --- | --- | --- | --- | --- | --- | --- |
| Cc1ccc(Nc2nnc(Cc3ccncc3)c3ccccc23)cc1Br | 14.8 µM (active) | 13.2 µM (active) | inactive | inactive | 0.372 (inactive) | 0.414 | -0.215 | – |
| CC(C)(C)C[C@H]1N[C@@H](C(=O)NC2CCC(O)CC2)[C@H](c2cccc(Cl)c2F)[C@@]12C(=O)Nc1cc(Cl)ccc12 (stereo not given in full) | 1.48 µM (active) | 0.468 µM (active) | inactive | inactive | -0.139 (inactive) | 0.559 | 0.282 | – |
| COc1ccccc1C(=O)Nc1cc2c(cc1N1CCNC[C@H]1C)n(C)c(=O)n2C | 20.9 µM (active) | 18.6 µM (active) | inactive | inactive | -0.6 (inactive) | -0.159 | 0.121 | – |
| CC[C@H](C)[C@@H]([C@@H](CC(=O)N1CCC[C@H]1[C@H](OC)[C@@H](C)C(=O)N[C@@H](Cc1ccccc1)c1nccs1)OC)N(C)C(=O)[C@@H](NC(=O)[C@H](C(C)C)N(C)C)C(C)C | inactive | inactive | inactive | inactive | – | -3.14 | -2.96 | 27.5 µM (active) |
| COc1ccc(Oc2cc(NCCC(F)(F)F)c3ncc(-c4ccc(C(=O)NC5CC5)c(C)c4)n3n2)c(F)c1F | 0.0235 µM (active) | 0.0148 µM (active) | inactive | inactive | 1.26 (inactive) | 0.0575 | -0.837 | – |
| CC[C@H](Nc1ncnc2nc[nH]c12)c1oc2ccccc2c(=O)c1-c1cccc(F)c1 | 1.32 µM (active) | 1.48 µM (active) | inactive | inactive | 0.58 (inactive) | 0.184 | 0.542 | – |
| N#Cc1cc2cc(CN3CCC(Nc4ncnc5sc(CC(F)(F)F)cc45)CC3)c(O)cc2n1Cc1cn[nH]c1 | 13.2 µM (active) | 11.8 µM (active) | inactive | inactive | -1.24 (inactive) | -1.35 | -1.55 | – |
| c1ccc(-c2cc(CCC3CCNCC3)c3ccccc3n2)cc1 | 16.6 µM (active) | 13.2 µM (active) | – | inactive | -0.417 (inactive) | 0.0933 | 0.16 | – |
| CSc1ccc(C(=O)/C=C/c2cc(C)c(OC(C)(C)C(=O)O)c(C)c2)cc1 | 19.1 µM (active) | 17.1 µM (active) | inactive | – | -0.442 (inactive) | 0.00794 | -0.391 | – |
| Cc1noc(C)c1-c1ccc(-c2cc(C(N)=O)c(NC(N)=O)s2)c(O[C@H]2CCNC2)c1 | 16.6 µM (active) | 14.8 µM (active) | inactive | – | -0.139 (inactive) | -0.81 | -0.908 | – |
| NCCCC[C@H](NC(=O)[C@@H](NC(=O)[C@H](Cc1c[nH]c2ccccc12)NC(=O)[C@H](CCCCN)NC(=O)[C@H](CCCCN)NC(=O)[C@H](Cc1c[nH]c2ccccc12)NC(=O)[C@H](Cc1c[nH]c2ccccc12)NC(=O)[C@H](CCCCN)NC(=O)[C@@H](N)CCCCN)C(c1ccccc1)c1ccccc1)C(N)=O (H-KKWWKKW[Dip]K-NH2) | 13.2 µM (active) | 20.9 µM (active) | – | inactive | 0.988 (inactive) | 0.826 | 0.857 | – |
| O=C(c1ccc(Nc2nc(C3CC3)cn3c(-c4cn[nH]c4)cnc23)c(F)c1)N1CCOCC1 | 9.34 µM (active) | 9.34 µM (active) | inactive | inactive | 0.98 (inactive) | 0.912 | 1.07 | – |
| N#Cc1c(N)nc(N)nc1N[C@H](c1nc2c(F)ccc(Cl)c2c(=O)n1-c1cccnc1)C1CC1 | 0.417 µM (active) | 0.417 µM (active) | – | inactive | -1.77 (inactive) | -0.776 | -0.121 | – |
| O=c1c(-c2ccc(O)cc2)coc2cc(O[C@@H]3O[C@H](CO)[C@@H](O)[C@H](O)[C@H]3O)ccc12 | 16.6 µM (active) | 16.6 µM (active) | – | inactive | 1.43 (inactive) | 1.29 | 1.57 | – |
| Cc1noc(-c2ccc(-c3ccc(C4(C(=O)O)CC4)cc3)cc2)c1NC(=O)O[C@H](C)c1ccccc1 | 16.6 µM (active) | 16.6 µM (active) | – | 9.04 µM (active) | 1.39 (inactive) | 1.53 | 1.53 | – |
| COc1ccc(/C=C\c2cc(OC)c(OC)c(OC)c2)cc1O | 0.0105 µM (active) | 0.0093 µM (active) | inactive | inactive | – | -1.52 | -1.81 | 0.0078 µM (active) |
| NC(=O)c1ccc2nc(-c3ccc(C4(N)CCC4)cc3)c(-c3ccccc3)n2n1 | 0.296 µM (active) | 0.332 µM (active) | inactive | inactive | -0.331 (inactive) | -0.179 | 0.0521 | – |
| C=CC(=O)Nc1cccc(Oc2nc(Nc3ccc(N4CCN(C)CC4)cc3)nc3ccsc23)c1 | 3.32 µM (active) | 3.32 µM (active) | inactive | inactive | -0.291 (inactive) | -0.486 | -0.146 | – |
| COc1cc(Nc2cnc(C#N)c(O[C@H](C)CN(C)C)n2)ncc1-c1cnn(C)c1 | 0.148 µM (active) | 0.833 µM (active) | – | inactive | -0.958 (inactive) | -0.63 | -0.472 | – |

— PubChem BioAssay (NCATS)
